According to PubChem BioAssay AID1159580 (chemical genetic matrix, 2015):
Values joined by “and” are separate entries in the source; they are usually repeats but may differ in a detail not shown here. Identical values can stand only once. In all, about 5,500 compounds went through this assay and about 2,000 (36%) were called active. Inconclusive results (about 18%) are left out. No stated cut-off is given here; in the data, active means normalized growth mostly below about 0.91 (no sharp cut-off); inconclusive means no clear call, values can overlap the other calls; inactive means mostly above about 0.92. This is one part of the list.

Experiment: chemical genetic growth profiling, strain panel (AID 1159580);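 further: tested at 20 µM; growth read once vehicle control cultures reached saturation at 30 °C; 1 = growth at the plate median or of vehicle wells; lower values mean less growth of the strain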
Settings: S. cerevisiae deletion strains, growth OD

Measured: normalized growth

CN(C)CCOC(c1ccc(Cl)cc1)c1ccccn1 (centres undefined)
inactive: locus YAL021C, strain ccr4, active compounds read low 1.04 | locus YAL026C, strain drs2, active compounds read low 1.05 | locus YAL030W, strain snc1, active compounds read low 1.03 | locus YBL061C, strain skt5, active compounds read low 1.04 | locus YBR009C, strain hhf1, active compounds read low 1.02 | locus YBR021W, strain FUR4, active compounds read low 0.966 | locus YBR023C, strain chs3, active compounds read low 1.03 | locus YBR171W, strain sec66, active compounds read low 1.02 | locus YBR229C, strain ROT2, active compounds read low 1 | locus YBR231C, strain swc5, active compounds read low 1.01 | locus YBR279W, strain paf1, active compounds read low 1.02 | locus YCL011C, strain gbp2, active compounds read low 1.01 | locus YCL016C, strain dcc1, active compounds read low 1.01 | locus YCL029C, strain bik1, active compounds read low 0.999 | locus YCL069W, strain vba3, active compounds read low 1.02 | locus YCR088W, strain abp1, active compounds read low 1.01 | locus YDL005C, strain med2, active compounds read low 1.03 | locus YDL035C, strain GPR1, active compounds read low 0.978 | locus YDL040C, strain nat1, active compounds read low 1.02 | locus YDL074C, strain BRE1, active compounds read low 1.03 | locus YDL101C, strain DUN1, active compounds read low 1.04 | locus YDL185W, strain tfp1, active compounds read low 1 | locus YDL192W, strain arf1, active compounds read low 1.01 | locus YDR001C, strain nth1, active compounds read low 1.02 | locus YDR069C, strain doa4, active compounds read low 1.03 | locus YDR101C, strain arx1, active compounds read low 1.01 | locus YDR137W, strain rgp1, active compounds read low 1.01 | locus YDR159W, strain sac3, active compounds read low 1.02 | locus YDR162C, strain NBP2, active compounds read low 0.975 | locus YDR195W, strain ref2 1.02 | locus YDR297W, strain sur2, active compounds read low 1.03 | locus YDR318W, strain mcm21, active compounds read low 0.998 | locus YDR334W, strain swr1, active compounds read low 1.01 | locus YDR335W, strain msn5, active compounds read low 1.03 | locus YDR388W, active compounds read low 1.01 | locus YDR392W, strain spt3, active compounds read low 1.01 | locus YDR502C, strain sam2, active compounds read low 1.03 | locus YEL003W, strain gim4, active compounds read low 1.01 | locus YEL037C, strain rad23, active compounds read low 1.02 | locus YEL061C, strain CIN8 (second series), active compounds read low 1.02 | locus YEL061C, strain CIN8, active compounds read low 1.01 | locus YER015W, strain faa2, active compounds read low 1.04 | locus YER016W, strain bim1, active compounds read low 0.997 | locus YER110C, active compounds read low 1.02 | locus YER111C, strain swi4, active compounds read low 1.03 | locus YER155C, strain BEM2 (second series), active compounds read low 1.02 | locus YER155C, strain BEM2, active compounds read low 1.02 | locus YER167W, strain BCK2, active compounds read low 0.99 | locus YFR010W, strain ubp6, active compounds read low 1.03 | locus YGL078C, strain dbp3, active compounds read low 0.998 | locus YGL086W, strain mad1, active compounds read low 1.01 | locus YGL167C, strain pmr1, active compounds read low 1.01 | locus YGL173C, strain kem1, active compounds read low 1.02 | locus YGL227W, strain vid30, active compounds read low 1.03 | locus YGL240W, strain doc1, active compounds read low 1.04 | locus YGL248W, strain PDE1, active compounds read low 1.04 | locus YGL253W, strain hxk2, active compounds read low 1.03 | locus YGR078C, strain PAC10, active compounds read low 1.02 | locus YGR135W, strain pre9, active compounds read low 1 | locus YGR229C, strain SMI1, active compounds read low 0.983 | locus YGR252W, strain gcn5, active compounds read low 0.947 | locus YHR013C, strain ard1, active compounds read low 1.01 | locus YHR027C, strain rpn1, active compounds read low 1.02 | locus YHR030C, strain SLT2, active compounds read low 1 and 1.02 | locus YHR079C, strain IRE1 (second series), active compounds read low 1.01 | locus YHR079C, strain IRE1, active compounds read low 1 | locus YHR094C, strain hxt1, active compounds read low 1.01 | locus YHR129C, strain ARP1, active compounds read low 1.01 | locus YHR142W, strain chs7, active compounds read low 1.02 | locus YHR200W, strain rpn10, active compounds read low 1.01 | locus YIL066C, strain RNR3, active compounds read low 0.957 | locus YIL073C, strain SPO22, active compounds read low 1 | locus YIL125W, strain kgd1, active compounds read low 0.995 | locus YIR030C, strain dcg1, active compounds read low 1.03 | locus YJL092W, strain hpr5, active compounds read low 1.02 | locus YJL095W, strain BCK1 (second series), active compounds read low 1.01 | locus YJL095W, strain BCK1, active compounds read low 1.07 and 1 | locus YJL115W, strain asf1, active compounds read low 1.02 | locus YJL129C, strain trk1, active compounds read low 1.05 | locus YJL134W, strain LCB3, active compounds read low 1.01 | locus YJL154C, strain vps35, active compounds read low 1.02 | locus YJL164C, strain tpk1, active compounds read low 1 | locus YJL166W, strain qcr8, active compounds read low 1.03 | locus YJL168C, strain set2, active compounds read low 1.02 | locus YJL187C, strain SWE1 (second series), active compounds read low 1.04 | locus YJL187C, strain SWE1, active compounds read low 1.01 | locus YJR043C, strain POL32, active compounds read low 0.968 | locus YJR066W, strain TOR1, active compounds read low 0.981 | locus YJR075W, strain HOC1, active compounds read low 1.03 | locus YKL009W, strain mrt4, active compounds read low 1.02 | locus YKL068W, active compounds read low 0.997 | locus YKL085W, strain MDH1 (second series), active compounds read low 0.989 | locus YKL085W, strain MDH1, active compounds read low 0.989 | locus YKL160W, strain elf1, active compounds read low 1.02 | locus YKL190W, strain CNB1, active compounds read low 1 | locus YKR001C, strain vps1, active compounds read low 1 | locus YKR026C, strain gcn3, active compounds read low 1.03 | locus YKR091W, strain srl3, active compounds read low 1.02 | locus YLL001W, strain dnm1, active compounds read low 1.03 | locus YLL026W, active compounds read low 1.03 | locus YLL041C, strain sdh2, active compounds read low 1.02 | locus YLR027C, strain aat2, active compounds read low 1.03 | locus YLR039C, strain RIC1, active compounds read low 1.02 | locus YLR058C, strain SHM2, active compounds read low 1.01 | locus YLR102C, strain apc9, active compounds read low 1.01 | locus YLR113W, strain HOG1, active compounds read low 0.987 | locus YLR221C, strain rsa3, active compounds read low 1.01 | locus YLR258W, strain gsy2, active compounds read low 1.01 | locus YLR262C, strain YPT6 (second series), active compounds read low 1.04 | locus YLR262C, strain YPT6, active compounds read low 1.05 | locus YLR268W, strain sec22, active compounds read low 1 | locus YLR320W, strain mms22, active compounds read low 1 | locus YLR330W, strain CHS5, active compounds read low 1.01 | locus YLR342W, strain FKS1 (second series), active compounds read low 0.95 | locus YLR342W, strain FKS1, active compounds read low 1.04 | locus YLR357W, strain rsc2, active compounds read low 1.06 | locus YLR370C, strain arc18, active compounds read low 1.01 | locus YLR371W, strain rom2, active compounds read low 1 | locus YLR384C, strain iki3, active compounds read low 1.03 | locus YLR418C, strain cdc73, active compounds read low 1.07 | locus YML016C, strain PPZ1, active compounds read low 1.01 | locus YML032C, strain rad52, active compounds read low 0.998 | locus YML120C, strain ndi1, active compounds read low 1.02 | locus YML124C, strain tub3, active compounds read low 1 | locus YMR058W, strain fet3, active compounds read low 1.03 | locus YMR078C, strain ctf18, active compounds read low 1.01 | locus YMR125W, strain sto1, active compounds read low 1.01 | locus YMR129W, active compounds read low 1.03 | locus YMR205C, strain PFK2, active compounds read low 1.03 | locus YMR223W, strain ubp8, active compounds read low 0.998 | locus YMR231W, strain pep5, active compounds read low 1.03 | locus YMR307W, strain GAS1, active compounds read low 0.976 | locus YNL067W, strain RPL9B, active compounds read low 1.06 | locus YNL071W, strain lat1, active compounds read low 1.01 | locus YNL183C, strain NPR1, active compounds read low 0.941 | locus YNL209W, strain ssb2, active compounds read low 1.02 | locus YNL233W, strain BNI4, active compounds read low 1.04 | locus YNL248C, strain rpa49, active compounds read low 1.04 | locus YNL250W, strain rad50, active compounds read low 1.02 | locus YNL271C, strain bni1, active compounds read low 1.03 | locus YNL298W, strain CLA4, active compounds read low 0.994 | locus YNL307C, strain MCK1, active compounds read low 1.01 | locus YNL322C, strain KRE1 (second series), active compounds read low 1.03 | locus YNL322C, strain KRE1, active compounds read low 1.01 | locus YNR049C, strain mso1, active compounds read low 1.02 | locus YNR052C, strain pop2, active compounds read low 1.01 | locus YOL012C, strain htz1 0.873 | locus YOL147C, strain pex11, active compounds read low 1.01 | locus YOR001W, strain rrp6, active compounds read low 1.04 | locus YOR061W, strain CKA2, active compounds read low 1.01 | locus YOR069W, strain VPS5, active compounds read low 1.01 | locus YOR070C, strain gyp1, active compounds read low 1.01 | locus YOR080W, strain dia2, active compounds read low 1.02 | locus YOR083W, strain WHI5, active compounds read low 1.03 | locus YOR106W, strain vam3, active compounds read low 1.03 | locus YOR136W, strain idh2, active compounds read low 1.01 | locus YOR144C, strain elg1, active compounds read low 1 | locus YOR184W, strain ser1, active compounds read low 0.997 | locus YOR231W, strain MKK1, active compounds read low 0.996 | locus YOR265W, strain rbl2, active compounds read low 1.02 | locus YOR270C, strain vph1, active compounds read low 1.05 | locus YOR290C, strain snf2, active compounds read low 1 | locus YOR316C, strain cot1, active compounds read low 1.01 | locus YPL051W, strain arl3, active compounds read low 1.03 | locus YPL055C, strain LGE1, active compounds read low 0.976 | locus YPL078C, strain atp4, active compounds read low 1.02 | locus YPL106C, strain sse1, active compounds read low 0.993 | locus YPL240C, strain hsp82, active compounds read low 1.01 | locus YPL256C, strain CLN2, active compounds read low 1 | locus YPR119W, strain clb2, active compounds read low 1.01 | locus YPR141C, strain kar3, active compounds read low 1.01 | locus YPR163C, strain tif3, active compounds read low 1 | locus YPR167C, strain met16, active compounds read low 1 | strain wtn01, active compounds read low 0.995
